For seven molecules, growth results are on record in PubChem BioAssay (NCI).

The structures appear in SMILES notation. This is part of a sample that, as a whole, favours compounds with a hit. Of some 83,000 tested, about 20% had one in any assay.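 Negative percent growth values reflect cell death: -40 means 40% of the cells present at the start died, and -100 means all died.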 A number with no mark means an inactive call. Activity calls are given as the source filed them. The calls were made as follows: active = growth percent below 10; inactive = the rest.

Among the test systems are DU-145 prostate; K-562 leukemia; MALME-3M melanoma; MDA-MB-231 breast; RXF 393 renal; SF-268 CNS; SF-295 CNS; SF-539 CNS; UACC-257 melanoma; M14 melanoma; HCT-15 colon; HT29 colon; SNB-75 CNS; SNB-19 CNS; U251 CNS; PC-3 prostate; SK-MEL-5 melanoma; UACC-62 melanoma; LOX IMVI melanoma; SK-MEL-28 melanoma.
Holding throughout (test): NCI-60 one-dose screen, 48 h (100 = growth as untreated, 0 = no growth, -100 = all killed)
Holding throughout (details): 10 µM unless noted

Consider `O=C(Nc1ccc(C(=O)/C=C/c2ccc(N3CCOCC3)cc2)cc1)Nc1ccc([N+](=O)[O-])cc1`, for which the growth is 98% in the test on DU-145 prostate; 68.6% in the test with K-562 leukemia; 108% in the test on MALME-3M melanoma; 94.8% in the test on MDA-MB-231 breast; 119% with RXF 393 renal; 97.1% in the test on SF-268 CNS. The growth with SF-295 CNS is 103%; in the test with SF-539 CNS it was 109%; in the test with UACC-257 melanoma, 99%; in the test on M14 melanoma, 110%; with HCT-15 colon it was 92.9%; in the test with HT29 colon, 88.6%. Further, the growth in the test with SNB-75 CNS was 94.7%; in the test on SNB-19 CNS, 98.4%; with U251 CNS, 85.7%; in the test with PC-3 prostate it was 85.5%; in the test on SK-MEL-5 melanoma it was 95.1%; in the test with UACC-62 melanoma it was 79.6%. Further, the growth in the test on LOX IMVI melanoma is 107%; in the test on SK-MEL-28 melanoma it was 109%.
As for `CSc1nc2c(c(=O)n1C)C1(C(=O)N(Cc3ccccc3)c3ccccc31)c1c(nc(SC)n(C)c1=O)N2`, the growth is 92.7% in the test with DU-145 prostate; 89.8% in the test with K-562 leukemia; 94% with MALME-3M melanoma; 77.6% in the test with MDA-MB-231 breast; 88.3% in the test on RXF 393 renal; 97.2% in the test with SF-268 CNS. The growth with SF-295 CNS was 85.3%; with SF-539 CNS, 106%; in the test on UACC-257 melanoma, 75.1%; with M14 melanoma, 99.7%; in the test with HCT-15 colon it was 84%; in the test on HT29 colon, 86.2%. The growth in the test on SNB-75 CNS is 99%; in the test with SNB-19 CNS, 91.5%; in the test on U251 CNS it was 77.5%; in the test with PC-3 prostate, 44.9%; with SK-MEL-5 melanoma it was 93%; with UACC-62 melanoma, 93.6%. Besides, the growth is 101% in the test with LOX IMVI melanoma and 104% in the test with SK-MEL-28 melanoma.
On to `Cc1cnc(N)nc1OCCNC(=O)c1cccc(-c2ccc(S(=O)(=O)Nc3ccc4c(c3)N(C(=O)C3CC3)CCC4)cc2)c1`, for which the growth with DU-145 prostate was 90.2%; in the test on K-562 leukemia it was 58.8%; with MALME-3M melanoma it was 120%; with MDA-MB-231 breast, 89.5%; with RXF 393 renal, 88.3%; with SF-268 CNS, 74.5%. The growth in the test on SF-295 CNS is 77.9%; with SF-539 CNS, 92%; in the test with UACC-257 melanoma, 84.1%; in the test on M14 melanoma, 80.1%; in the test on HCT-15 colon, 96.4%; with HT29 colon it was 80.5%. Further, the growth was 57.3% in the test on SNB-75 CNS; 75.5% in the test with SNB-19 CNS; 88.4% with U251 CNS; 53.5% with PC-3 prostate; 23.8% with SK-MEL-5 melanoma; 48.1% with UACC-62 melanoma. For the same molecule, the growth in the test with LOX IMVI melanoma was 88.5%; in the test on SK-MEL-28 melanoma, 88.6%.
Regarding `COC(=O)C(=Cc1ccccc1[N+](=O)[O-])C(=O)OC`, the growth in the test on DU-145 prostate is -45.6% (active); with K-562 leukemia it was -12% (active); in the test on MALME-3M melanoma, 25.2%; with MDA-MB-231 breast it was 48%; with RXF 393 renal, -29.1% (active); in the test with SF-268 CNS it was 0.377% (active). In addition, the growth with SF-295 CNS was 97.1%; in the test with SF-539 CNS, 58.1%; with UACC-257 melanoma, 57.1%; in the test on M14 melanoma it was 32%; in the test on HCT-15 colon, 19.8%; in the test on HT29 colon it was 21.3%. The growth in the test on SNB-75 CNS was 33.5%; in the test on SNB-19 CNS, 88.9%; with U251 CNS it was 23.7%; in the test on PC-3 prostate, 40.4%; in the test with SK-MEL-5 melanoma, 49.1%; in the test with UACC-62 melanoma, 19.6%. The growth was 10.7% in the test on LOX IMVI melanoma and 36.4% in the test on SK-MEL-28 melanoma.
For the molecule `Cc1cccc(C[C@H](NC(=O)Nc2ccc(C)cc2F)C(=O)N[C@@H]2C(=O)N3C[C@H](O)C[C@H]3C(=O)N3CCN(C)C[C@H]3C(=O)N[C@@H](C)C(=O)N3C[C@H](C)C[C@H]3C(=O)O[C@H]2C)c1`, the growth in the test with DU-145 prostate is 38.4%; in the test on K-562 leukemia, 23.1%; in the test with MALME-3M melanoma, 39.9%; in the test with MDA-MB-231 breast, 18.7%; with RXF 393 renal, 79.1%; in the test with SF-268 CNS, 31.6%. Moreover, the growth in the test with SF-295 CNS is 45%; in the test with SF-539 CNS, 50.7%; in the test on UACC-257 melanoma, 27.3%; with M14 melanoma, 79.9%; in the test on HCT-15 colon, 105%; with HT29 colon, 33.8%. Further, the growth with SNB-75 CNS is 23.6%; with SNB-19 CNS, 22.7%; in the test on U251 CNS it was 26.5%; with PC-3 prostate, 22.6%; in the test on SK-MEL-5 melanoma, 66.3%; in the test with UACC-62 melanoma it was 31.4%. In addition, the growth with LOX IMVI melanoma is 38.5%; in the test on SK-MEL-28 melanoma, 47.9%.
With `O=C(N/N=C/c1ccc([N+](=O)[O-])cc1)c1ccc(Br)o1`, the growth with DU-145 prostate is 126%; in the test with K-562 leukemia it was 114%; in the test on MALME-3M melanoma it was 106%; in the test with MDA-MB-231 breast, 113%; with RXF 393 renal, 90.3%; with SF-268 CNS, 111%. Further, the growth in the test on SF-295 CNS is 83%; with SF-539 CNS it was 97.8%; with UACC-257 melanoma it was 107%; with M14 melanoma it was 107%; in the test on HCT-15 colon, 94.5%; in the test with HT29 colon it was 106%. Moreover, the growth in the test on SNB-75 CNS was 105%; in the test with SNB-19 CNS it was 90.2%; in the test with U251 CNS it was 101%; in the test with PC-3 prostate, 87.1%; with SK-MEL-5 melanoma, 95.8%; in the test with UACC-62 melanoma, 99.6%. Moreover, the growth was 98% in the test on LOX IMVI melanoma and 110% with SK-MEL-28 melanoma.
Take `CC(C)[C@H]1CCC2=C3CC[C@]45OC(=O)[C@@]6(CCC(C)(C)C[C@H]64)CC[C@@]5(C)[C@]3(C)CC[C@@]21C`: the growth with DU-145 prostate was 83.3% [100 µM]; with K-562 leukemia, 45.3% [100 µM]; in the test with MALME-3M melanoma, 91.6% [100 µM]; with MDA-MB-231 breast it was 61.2% [100 µM]; in the test on RXF 393 renal, 78.6% [100 µM]; in the test on SF-268 CNS it was 75.6% [100 µM]. The growth is 88.7% [100 µM] in the test with SF-295 CNS; 71.6% [100 µM] with SF-539 CNS; 77.1% [100 µM] in the test on UACC-257 melanoma; 86.3% [100 µM] in the test on M14 melanoma; 85.8% [100 µM] in the test with HCT-15 colon; 42.2% [100 µM] with HT29 colon. Further, the growth with SNB-75 CNS was 30.4% [100 µM]; with SNB-19 CNS, 71.6% [100 µM]; in the test with U251 CNS it was 66.5% [100 µM]; in the test on PC-3 prostate it was 39.3% [100 µM]; in the test with SK-MEL-5 melanoma, 42.6% [100 µM]; in the test with UACC-62 melanoma, 59.3% [100 µM]. Further, the values for the growth with LOX IMVI melanoma and in the test with SK-MEL-28 melanoma were 78.8% [100 µM] and 87.4% [100 µM], respectively.
